Assay outcomes deposited in PubChem BioAssay by National Center for Advancing Translational Sciences (NCATS).
IL1B secr inh = qHTS for Inhibitors of Inflammasome Signaling: IL-1-beta AlphaLISA Primary Screen | THP-1 LPS/ATP IL-1B secretion, AlphaLISA, 16 h; stronger effect = lower value | activity change, % at 57.5 µM | 360,000 tested, 4.7% active | AID 743279, 2014; in the data active means activity change below about -50%; inconclusive means mostly about -30% to -49%
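Secreted IL-1B measured by AlphaLISA bead assay after 16 h compound exposure of THP-1 cells; compounds (final up to 57.5 uM) added 1 h before LPS (250 ng/mL) and ATP (1.25 mM) stimulation; lower signal means less secretion.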
TDP1 cell noCPT = qHTS for Inhibitors of human tyrosyl-DNA phosphodiesterase 1 (TDP1): qHTS in cells in absence of CPT. Potency, µM (titrated, usually from 46.2 µM), inactives show at the highest dose activity change, negative = growth inhibition, hits mostly inhibitors. DT40 Tdp1-/- hTDP1 cells, no CPT, ATP luminescence, 48 h. AID 686978, 2013. 420,000 tested, 15% active; further: potency means the concentration at half of the fitted maximal effect; nearly all actives have a fitted effect of over 55% in size
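Growth of hTDP1-complemented DT40 Tdp1-knockout cells is measured by ATP luminescence after at least 48 hr compound exposure at 37 °C, with DMSO substituting for the 20 nM CPT used in the parallel screen.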
HT1080 IDH1KD tx = qHTS for induction of synthetic lethality in tumor cells producing 2HG: qHTS for the HT-1080-IDH1KD cell line; Potency, µM (series often up to 46.1 µM), for the others: top-dose activity, negative = toxicity, hits mostly cytotoxic; HT-1080 IDH1 knockdown viability, ATP luminescence, 48 h; 360,000 tested, 2% active; AID 686971, 2013;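 further: potency means the concentration at half of the fitted maximal effect; 0% = DMSO wells and -100% = cell-free medium wells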
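After a 2 h attachment period, IDH1KD HT-1080 cells took pin-transferred compound for 48 h at 37 °C; ATP-based luminescence after 10 min room-temperature reagent incubation reported viability.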
TDP1 cell CPT = qHTS for Inhibitors of human tyrosyl-DNA phosphodiesterase 1 (TDP1): qHTS in cells in presence of CPT; chicken DT40 Tdp1-/-;hTDP1 cells + 20 nM CPT, ATP luminescence, 48 h; Potency, µM (highest dose often 46.2 µM), without a hit: top-dose activity change, negative = growth inhibition, most hits filed as inhibitors; 420,000 tested, 12% active; AID 686979, 2013; further: potency means the concentration at half of the fitted maximal effect; nearly all actives have a fitted effect of over 55% in size
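Chicken DT40 Tdp1-/- cells complemented with human TDP1, 400 cells/well, exposed to compounds plus 20 nM camptothecin for at least 48 h at 37 C; viability read as ATP content by CellTiter-Glo luminescence.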
HT1080NT lethal = qHTS for induction of synthetic lethality in tumor cells producing 2HG: qHTS for the HT-1080-NT fibrosarcoma cell line. 360,000 tested, 1.6% active. AID 686970, 2013. HT-1080-NT fibrosarcoma viability, CellTiter-Glo ATP luminescence, 48 h. Potency, µM (series often up to 46.1 µM), for the others: top-dose activity, negative = less viability, most hits filed as cytotoxic;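 further: NT is the 2HG producing partner of a matched IDH1 knockdown line; potency means the concentration at half of the fitted maximal effect; 0% = DMSO-treated cells and -100% = media-only wells without cells; nearly all actives have a fitted effect of over 55% in size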
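HT-1080-NT; 750 cells/well; 5% FBS RPMI; 48 h compound, 37 degrees C; CellTiter-Glo luminescence; curve fitting and curve-class assignment.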
The depositor's hits bear a star; i = inactive; ? = inconclusive; · = no result shown; [ ] = another dose, or the depositor's remark. Sampled rows, rich in hits. Any-hit rate of the full collection: about 19%. Unless noted, the call rests on the fitted dose curve; in most records, active means well fitted curve in the direction sought with a large enough effect; inconclusive means small, poorly fitted or top-dose-only effect, or another doubt; inactive means no such curve, though single readings can be large; an effect the other way counts as inactive or inconclusive. Unless noted, on the % scale 0 is the no-effect control and ±100 the full control effect.

SMILES	IL1B secr inh	TDP1 cell noCPT	HT1080 IDH1KD tx	TDP1 cell CPT	HT1080NT lethal
Cc1ccc(-n2cnc(=O)c3cccnc32)cc1	20.1	-10.7%	2.0%	-6.0%	10.2%
CCC(=O)N1CCc2cc(OC)c(OC)cc2C1COc1ccc(F)cc1 (centres undefined)	?	?	0.0%	-10.1%	-13.0%
CCN(CC(=O)Nc1ccc(NC(C)=O)cc1)C(=O)c1ccc(=O)n(C)n1	-3.2	14.5%	13.2%	10.4%	3.4%
CCOc1ccc(OCC)c(NC(=O)CN2CCN(c3cccc(C)c3)C(C)C2)c1 (centres undefined)	-24.7	14.6µM*	1.6%	14.6µM*	-3.4%
Cc1cc(Cl)ccc1NC(=O)CN1C(=O)CSc2ccc(S(=O)(=O)N(C)C)cc21	·	-28.4%	·	?	·
CN(CC(=O)Nc1cccc(F)c1)CC(=O)Nc1ccccc1[N+](=O)[O-]	4.9	11.6µM*	-1.0%	23.1µM*	-0.5%
CCOc1ccc(NCc2cccn2-c2nnc(N3CCC(C(=O)NCCc4ccc(OC)c(OC)c4)CC3)s2)cc1	·	10.3µM*	·	?	·
Cc1cc(C(=O)N/N=C/c2cc(Cl)cc([N+](=O)[O-])c2O)n[nH]1	18.2	-8.8%	-28.6%	14.2%	-14.6%
N#C/C(=C(/O)COC(=O)CCC1CCCCC1)c1nc2ccccc2[nH]1	-85.1*	4.11µM*	0.1%	5.17µM*	-1.3%
Cc1nc2nncn2c(NCc2ccc(F)cc2)c1C	·	4.11µM*	·	5.17µM*	·
Cn1c(=O)c(-c2cccs2)nc2cnc(Oc3ccccc3)nc21	·	-1.1%	·	-1.0%	·
CC(=O)N1CCCC1c1nc2ccccc2n1Cc1ccccc1 (centres undefined)	·	-34.0%	·	0.4%	·
Cc1ccc2nc(Cl)c(CN(Cc3cccs3)C(=O)C3CC3)cc2c1	-3.7	-26.7%	-24.7%	?	-3.4%
O=C(CNc1cccc(C(F)(F)F)c1)N/N=C/c1cn(-c2ccccc2)nc1-c1ccccc1	?	?	?	16.4µM*	?
Cc1ccc(NC(=O)CN2CCCN(Cc3cc(C)ccc3C)S2(=O)=O)c(Cl)c1	·	?	·	18.4µM*	·
COc1ccc2[nH]c3c(N4CCc5ccccc5C4)ncnc3c2c1	-97.5*	1.3µM*	10.3µM*	1.16µM*	2.31µM*
Cc1[nH]n(-c2ccccc2)c(=O)c1N=Nc1nccs1	53.2	23.1µM*	3.98µM*	18.4µM*	11.2µM*
CC(=O)Nc1ccccc1-c1nc(CNC(=O)c2ccc(-n3cccn3)cc2)c(C)o1	·	-20.4%	·	-13.3%[9.04 µM]	·
O=C(Nc1ccc(F)cc1F)c1cc2ccc3cccnc3c2[nH]1	·	?	·	2.91µM*	·
CCOc1cc(CNC(=O)c2ccccc2NC(=O)c2nsc3ccccc23)ccc1OC	·	18.4µM*	·	16.4µM*	·
O=C(NCc1ccccc1)c1cc(C2COCCN2C(=O)OCCF)on1 (centres undefined)	16.6	2.1%	8.5%	1.3%	21.8%
CC(=O)Nc1ccc(NC(=O)C2CCN(c3ccc(C(F)(F)F)cn3)CC2)cc1	54.2	?	-12.9%	-6.6%	?
CCCCOc1ccc(S(=O)(=O)Nc2cccc(-c3ccc(N4CCOCC4)nn3)c2)cc1	·	?	·	20.6µM*	·
CC(O)[C@H]1CNC(=S)N1CCc1cccc(F)c1 (some centres undefined)	11.3	-17.3%	4.7%	8.4%	7.7%
CCOC(=O)c1c(NC(=O)COc2ccc(Br)cc2)sc(C(C)=O)c1C	·	9.2µM*	·	?	·
SMILES	IL1B secr inh	TDP1 cell noCPT	HT1080 IDH1KD tx	TDP1 cell CPT	HT1080NT lethal
CCc1ccc2cc(F)cc(F)c2n1	-5.3	3.9%	21.7%	-1.0%	27.3%
COc1ccc(C(=O)OCC(=O)Nc2ccc(Cl)c(C(F)(F)F)c2)c(OC)c1OC	-20.2	20.6µM*	4.1%	20.6µM*	-5.1%
COc1ccc(OC)c(-c2cc(C(=O)NCc3cccs3)no2)c1	-13.9	?	?	20.6µM*	-27.2%
CN1CCN(CCCNC(=O)c2ccc3c(Cl)c4c(nc3c2)CCCC4)CC1	-55.9*	20.6µM*	-25.4%	?	?
O=C(N/N=C/c1ccccc1O)C1(O)c2ccccc2-c2ccccc21	73.2	5.8µM*	?	8.2µM*	-24.5%
COc1ccc(NC(=O)Nc2ccc3c(c2)C(=O)N([C@H](C)CO)C[C@H](C)[C@H](CN(C)Cc2ccc(C(=O)O)cc2)OCCCC[C@@H](C)O3)cc1	12.1	-33.1%	10.5%	0.7%	11.0%
O=C(NC(CO)C(=O)OCc1ccccc1)OCc1ccccc1 (centres undefined)	-8.7	-10.1%	17.5%	?	6.8%
NC[C@@H]1O[C@H](c2ccccc2)Cc2c1ccc(O)c2O	·	9.44µM*	·	6.68µM*	·
COc1cccc(NC(=O)CN(C)C(=O)c2ccc(COc3ccccc3)cc2)c1	9.2	16.4µM*	-11.6%	?	-12.0%
Brc1cccc[n+]1C/C=C/C[n+]1ccccc1Br	·	-18.3%	·	0.2%	·
COc1cccc(CN(C)C(=O)CNC(=O)c2ccc(-c3ccccc3)cc2)c1OC	-63.2*	?	4.61µM*	?	?
O=C(C1CCCC1)N1CCC(CO)(Cc2ccccc2Cl)CC1	?	?	-17.5%	?	-20.8%
O=C(CCCn1c(=O)[nH]c2ccsc2c1=O)N1CCCCC1	7.7	-7.5%	3.7%	-5.6%	3.9%
O=C(NCCc1ccccc1)C(c1cccs1)N(C(=O)CCl)c1ccc(Cl)cc1 (centres undefined)	-97.9*	1.64µM*	1.64µM*	1.84µM*	3.66µM*
COCCNC(=O)COC(=O)/C=C/c1c(C)nn(Cc2ccc(Cl)cc2Cl)c1Cl	1.1	16.4µM*	?	14.6µM*	-27.2%
Oc1ccc(Br)cc1-c1n[nH]c(=S)n1Cc1ccccc1	-6.3	-29.2%	-8.9%	-11.3%	-1.5%
C/C(=N\NC(=O)c1cc(C)nc2ccccc12)c1ccco1	18.1	1.1%	15.6%	12.0%	4.8%
COc1ccc(NC(=O)CSc2nc3[nH]ncc3c(=O)[nH]2)cc1OC	18.7	-3.0%	1.7%	-7.6%	4.8%
CCc1ccc(-n2nc3cc(C)c(NC(=O)c4ccccc4C)cc3n2)cc1	·	8.2µM*	·	?	·
COc1ccc(-c2nc3ccccc3o2)cc1NC(=O)COc1ccc(C)cc1	·	-18.4%	·	?	·
O=C1C(=O)c2ncccc2-c2cccnc21	·	5.31µM*	·	5.96µM*	·
